Rows were chosen to be rich in hits. Some 9.3% of all compounds tested hit in one or more screens of this group.
HCMV antiviral: human cytomegalovirus inhibition; HFF cells, HCMV-luciferase reporter, 72 h; hits give low values; activity change, negative = inhibition, % at 57.5 µM; 410,000 tested, 4.5% active; in the data active = activity change below about -60%; inconclusive = no clear call, values can overlap the other calls; inactive = above about -39%
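Luciferase read-out from HCMV-luciferase-infected HFFs (MOI 1 PFU/cell) 72 h post infection at 37C; compounds added after 16 h cell attachment; activity normalized between buffer-only basal and Salinomycin (10uM) inhibitor controls.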
Sm TGR block: S. mansoni TGR enzyme inhibition | Q962Y6 | purified TGR, DTNB reduction, TNB absorbance 405 nm | Potency, µM (top dose mostly 114 µM), usual class: inhibitors | 360,000 tested, 3% active; also: nearly all actives have a fitted effect of over 60% in size
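First, TGR (20 nM dispensed) and NADPH were mixed with compound. Second, a 15 min room-temperature incubation followed. Third, further NADPH and then DTNB were added to start the reaction. Finally, TNB absorbance was monitored kinetically.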
VACV mCherry inh: vaccinia inhibition (mCherry reporter); Vaccinia virus mCherry reporter infection, fluorescence; Potency, µM (series often up to 36.5 µM), most hits filed as inhibitors; 310,000 tested, 0.63% active; AID 720579; calls by dose curve; tested in A549 cells; also: nearly all actives have a fitted effect of over 35% in size
HCV inhibitor: blocks hepatitis C virus. Potency, µM (titrated, usually from 41.8 µM), most hits filed as inhibitors. 340,000 tested, 3.4% active. Huh7.5.1 HCVcc-Cre infection, luciferase reporter, 44 h
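After 44 h co-culture of compound, cells and HCVcc-Cre (~0.5 moi), substrate is added for 15 min at room temperature and luciferase measured over 15 sec. Cells were seeded at 1,000/well and pre-cultured 4 h.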
FMDV inh: blocks foot and mouth disease virus. FMDV antiviral cell-based qHTS. Potency, µM (series often up to 57.9 µM), actives largely listed as inhibitors. 410,000 tested, 1.2% active. AID 1159524; calls by dose curve; tested in HEK293T cells; also: read-out not given here; nearly all actives have a fitted effect of over 45% in size
VACV Venus inh: vaccinia inhibition (Venus reporter); Vaccinia virus Venus reporter expression, fluorescence; Potency, µM (top dose mostly 36.5 µM), usual class: inhibitors; 330,000 tested, 0.46% active; AID 720580; calls by dose curve; tested in A549 cells; also: nearly all actives have a fitted effect of over 30% in size
Each line names hits and unclear results; the compound was inactive in the other large screens. Unless noted, calls follow the shape of the dose curve; as a rule, active = well fitted curve in the direction sought with a large enough effect; inconclusive = small, poorly fitted or top-dose-only effect, or another doubt; inactive = no such curve, though single readings can be large; an effect the other way counts as inactive or inconclusive.

CCN(C(=O)CCc1nnc2ccc(NCc3ccco3)nn12)c1ccccc1	none
CC(=O)c1c(C)[nH]c(C(=O)CN2CCN(S(=O)(=O)c3ccccc3F)CC2)c1C	HCMV antiviral inconclusive, FMDV inh 18µM (no result: Sm TGR block)
CCCOc1ccc(C(F)(F)F)cc1NS(=O)(=O)c1ccc(Cl)nc1	VACV mCherry inh 11µM, VACV Venus inh inconclusive
O=C(C1CCCC1)N(c1ccccc1)C1C=CS(=O)(=O)C1 (stereo unspecified)	none (no result: FMDV inh)
Cc1ccc(NC(=O)c2sc3nc4n(c(=O)c3c2C)CCCCC4)c(Br)c1	none (no result: HCV inhibitor)
CCn1c(=O)c([N+](=O)[O-])c(N2CCSCC2)c2ccccc21	HCMV antiviral inconclusive, VACV mCherry inh inconclusive, HCV inhibitor 14µM, FMDV inh 18µM, VACV Venus inh inconclusive
COc1ccc(S(=O)(=O)N2CCN(C)CC2)cc1Br	none
Cc1cccn2c(=O)c(/C=C(\C#N)C(N)=O)c(Oc3ccccc3)nc12	Sm TGR block 32µM (no result: VACV mCherry inh, VACV Venus inh)
CC(C)CCn1cnc2c([nH]c3cccc(Cl)c32)c1=O	HCV inhibitor inconclusive (no result: VACV mCherry inh)
CC1CN(C(=O)c2ccc(COc3ccc(C(C)C)cc3)o2)CC(C)O1 (stereo unspecified)	Sm TGR block 39.8µM (no result: VACV mCherry inh, VACV Venus inh)
CN1CCN(c2ccc(S(=O)(=O)N3CCCCC3)cc2NC(=O)/C=C/c2ccc(OC(F)F)cc2)CC1	VACV mCherry inh inconclusive, HCV inhibitor inconclusive, VACV Venus inh 13µM
O=Cc1cc([N+](=O)[O-])ccc1N1CCN(Cc2ccc3c(c2)OCO3)CC1	HCMV antiviral -102, HCV inhibitor inconclusive
CC(=O)c1ccc(S(=O)(=O)NCc2ccc(C(=O)NCC(c3ccccc3)N(C)C)cc2)cc1 (stereo unspecified)	Sm TGR block 14µM, HCV inhibitor inconclusive
C#Cc1ccc(NC(=O)C2(C)CCN2C(=O)Cc2ccc(C(C)(C)C)cc2)cc1 (stereo unspecified)	HCMV antiviral -83, FMDV inh inconclusive (no result: Sm TGR block, HCV inhibitor)
Cc1cc(C)c(NC(=O)C(C)n2c(=O)c(C(F)(F)F)nc3ccccc32)c(C)c1 (stereo unspecified)	none (no result: HCV inhibitor)
COCCn1nnnc1C(c1cc2cccc(C)c2[nH]c1=O)N1CCN(c2ccccc2F)CC1 (stereo unspecified)	Sm TGR block 14µM, VACV Venus inh inconclusive (no result: VACV mCherry inh)
CCN(CC)CCCn1c2c(c(SCC(=O)Nc3ccc(C)c(F)c3)nc1=O)CCC2	HCV inhibitor inconclusive
Fc1ccc(F)c(Nc2c3c(nc4ccc(Cl)cc24)CCC3)c1	HCMV antiviral -69, FMDV inh inconclusive (no result: HCV inhibitor)
COCCN(C(=S)Nc1ccc(C)cc1)C(C)c1cccnc1 (stereo unspecified)	none
OC(COCCOc1ccc(Br)cc1)CN1CCN(Cc2ccccc2)CC1 (stereo unspecified)	HCMV antiviral -101, VACV mCherry inh inconclusive, HCV inhibitor inconclusive, FMDV inh inconclusive
CCCn1nc(C(=O)NC2CCCCCC2)c2ccccc2c1=O	HCMV antiviral inconclusive
O=C(NC1CCCCC1)N1CCC(c2nc3ccc(Cl)cc3[nH]2)CC1	none (no result: VACV mCherry inh, VACV Venus inh)
CN(C)c1ccc(/C=C(\C#N)c2ccccc2)cc1	HCV inhibitor inconclusive (no result: HCMV antiviral)
Cc1noc(/C=C/N(C)C)c1S(=O)(=O)N1CCC(C(=O)O)CC1	HCMV antiviral -69.2
Cn1c(=O)[nH]c(=O)c2c1nc(N/N=C/C(Br)=C/c1ccccc1)n2CCO	Sm TGR block 5.01µM
CC(C)Oc1cccc(C(=O)NC(=S)Nc2ccc(N3CCN(C)CC3)cc2)c1	Sm TGR block 45µM, HCV inhibitor inconclusive (no result: VACV mCherry inh, VACV Venus inh)
COc1ccc2nc(NC(=O)c3ccccc3C(=O)O)sc2c1	none (no result: VACV mCherry inh, VACV Venus inh)
CN(C)CCN1C(=O)C(=O)/C(=C(/O)c2ccc3c(c2)OCCO3)C1c1ccccn1 (stereo unspecified)	none
Cc1ccc(C(c2c(O)nc3n(c2=O)CCS3)c2c(O)nc3n(c2=O)CCS3)cc1	Sm TGR block 2.82µM
COc1ccc(NC(=S)N2CCN(Cc3ccccc3)CC2)cc1	none
Cc1ccc2c(c1)N=C(c1ccc(Cl)cc1)CO2	HCMV antiviral -102, VACV mCherry inh inconclusive, VACV Venus inh inconclusive
CCCc1cc(N2CCOCC2)n2ncc(-c3ccccc3)c2n1	HCMV antiviral -62, HCV inhibitor inconclusive (no result: VACV mCherry inh, VACV Venus inh)
CC(C)(C)NC(=O)C(c1ccc(F)cc1)N(Cc1ccco1)C(=O)c1csnn1 (stereo unspecified)	none
COc1ccc(NS(=O)(=O)c2ccc(N3CCOCC3)c(N)c2)cc1	HCMV antiviral -70, Sm TGR block inconclusive, HCV inhibitor 6.3µM, FMDV inh inconclusive (no result: VACV mCherry inh, VACV Venus inh)
CC(C(=O)c1ccc(-c2ccccc2)cc1)[n+]1ccccc1 (stereo unspecified)	HCMV antiviral -97, HCV inhibitor inconclusive
CS(=O)(=O)Nc1cccc2cccnc12	none (no result: VACV mCherry inh)
Cc1cc2oc(=O)cc(Cn3nnc(-c4ccc(Cl)cc4)n3)c2cc1C(C)C	none (no result: HCMV antiviral, VACV mCherry inh, FMDV inh, VACV Venus inh)
Nc1sc(-c2ccccc2)n[n+]1Cc1cccc2cccnc12	HCMV antiviral -99, HCV inhibitor inconclusive (no result: VACV mCherry inh, VACV Venus inh)
Cc1ccc(NC(=O)c2ccc([N+](=O)[O-])o2)cc1C	HCMV antiviral inconclusive, Sm TGR block inconclusive, VACV mCherry inh inconclusive, HCV inhibitor 13µM, VACV Venus inh inconclusive
CCOC(=O)c1c(C)oc2cc(Br)c(O)c(Br)c12	none
COc1c(CC=C(C)C)cc(C2CC(=O)c3c(O)cc(O)cc3O2)cc1CC=C(C)C (stereo unspecified)	HCMV antiviral -69, HCV inhibitor inconclusive, FMDV inh inconclusive
O=C(N/N=C/c1cc(Br)c(Br)o1)C(O)c1ccccc1 (stereo unspecified)	Sm TGR block 40µM
O=C1C2C3C=CC(C4CC34)C2C(=O)N1Cc1ccccc1 (stereo unspecified)	HCMV antiviral inconclusive
COc1cc(NC(=O)CN2C(=O)C(=O)N(C3CCCC3)C2=O)cc(OC)c1	HCMV antiviral -99 (no result: VACV mCherry inh, VACV Venus inh)
Cc1ccc(N2C(=O)/C(=C/c3ccc(CN(CCC#N)S(C)(=O)=O)o3)C(=O)NC2=S)cc1C	Sm TGR block 3.2µM (no result: HCMV antiviral, VACV mCherry inh, HCV inhibitor, FMDV inh, VACV Venus inh)
CC1CN(c2sc(S(C)(=O)=O)nc2S(=O)(=O)c2ccc(Cl)cc2)CC(C)O1 (stereo unspecified)	Sm TGR block 14µM
O=C(c1ccc(Cl)cc1)c1cc(-c2ccccn2)c(N2CCOCC2)s1	HCV inhibitor inconclusive, FMDV inh inconclusive (no result: VACV mCherry inh, VACV Venus inh)
CC(Sc1nnc(Cc2cccs2)n1C)C(=O)Nc1ccc(C(N)=O)cc1 (stereo unspecified)	none
O=C1NC(=S)S/C1=C\C=C\c1ccc([N+](=O)[O-])o1	HCMV antiviral -99.8, Sm TGR block 2.24µM, VACV mCherry inh inconclusive, HCV inhibitor inconclusive, FMDV inh inconclusive, VACV Venus inh inconclusive
c1cncc(CSc2nnc(-c3cccnc3)n2Cc2ccco2)c1	Sm TGR block inconclusive (no result: VACV mCherry inh, HCV inhibitor, FMDV inh, VACV Venus inh)
CC1CCN(C(=O)CSc2nc3[nH]ncc3c(=O)[nH]2)CC1	none
CCCC(CCC(=O)Nc1nccs1)C(=O)O (stereo unspecified)	none (no result: Sm TGR block)
COc1ccc(C)cc1S(=O)(=O)N(C)CC(=O)NCc1ccco1	Sm TGR block 32µM (no result: VACV mCherry inh)
COc1ccc(NC(=O)c2cccnc2)c(OC)c1	none (no result: VACV mCherry inh, VACV Venus inh)
COc1ccc(-n2cc(C(=O)Nc3ccccc3C#N)c3ccccc3c2=O)cc1	none (no result: HCV inhibitor)
Cc1ccc(NC(=O)c2ccco2)c(NC(=O)COc2ccccc2)c1	none

Bioassay records as filed in PubChem.
